A number with no mark means an inactive call. No rule for the calls is given here.
Biological target: Pantothenate synthetase (Mycobacterium tuberculosis (strain ATCC 25618 / H37Rv)) (UniProt P9WIL5)
Experiment: Coupled enzyme confirmation of inhibitors against recombinant Mtb PanC (AID 375);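 also: 0% = full reaction with vehicle and 100% = no enzyme background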
Settings: coupled enzyme assay; at 10 µM, active compounds read high

Sequence of Pantothenate synthetase (Mycobacterium tuberculosis (strain ATCC 25618 / H37Rv)) (P9WIL5 whole entry, looked up): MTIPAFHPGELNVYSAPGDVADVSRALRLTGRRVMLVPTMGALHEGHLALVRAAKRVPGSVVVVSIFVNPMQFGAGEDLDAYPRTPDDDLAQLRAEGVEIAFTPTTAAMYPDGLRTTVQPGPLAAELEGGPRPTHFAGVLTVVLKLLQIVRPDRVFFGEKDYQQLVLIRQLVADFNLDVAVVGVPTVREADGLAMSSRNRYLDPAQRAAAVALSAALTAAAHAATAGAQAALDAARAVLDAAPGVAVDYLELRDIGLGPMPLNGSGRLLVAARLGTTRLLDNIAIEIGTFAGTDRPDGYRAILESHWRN

Row | SMILES | inhibition
1 | COC(=O)Nc1ccc(S(=O)(=O)N(C)CC(F)(F)C(F)F)cc1 | 6%
2 | Cc1cc(C2C(C#N)=C(N)SC(N)=C2C#N)c(C)s1 | 0%
3 | COCCN(CCOC)Cc1c(C)[nH]c2ccccc2c1=O | 0%
4 | COc1cccc(CNc2cccc3cccnc23)c1O | 0%
5 | CC1(C)CC(=O)C2=C(C1)NC(=O)CC2c1ccc(N(CCC#N)CCC#N)cc1 (stereo not drawn) | 9%
6 | O=C(C1CC1)N1CCC(c2nc(-c3ccc(S(=O)(=O)NCC4CCCO4)cc3)no2)CC1 (stereo not drawn) | 0%
7 | COc1ccc2[nH]c(=O)c(CNC3CCCCC3)cc2c1 | 0%
8 | Nc1nonc1-c1noc(CCCCCN2C(=O)c3ccccc3C2=O)n1 | 4%
9 | COc1c(S(=O)(=O)n2nc(C)cc2C)ccc(Cl)c1Cl | 3%
10 | CCOC(=O)CSc1nc2cc(C(=O)NCc3ccco3)ccc2c(=O)n1-c1ccc(F)cc1 | 3%
11 | O=C(c1ccc2ccccc2n1)N1CCN(c2ccccc2)CC1 | 0%
12 | CCOC(=O)c1cccc(NC(=O)c2ccco2)c1 | 0%
13 | Cc1n[nH]c(C)c1S(=O)(=O)N1CCN(c2ccccn2)CC1 | 2%

— PubChem BioAssay
